The structures appear in SMILES notation. Hit rate of the full screen: of about 1,200 compounds, fewer than 10 were called active. The call rests on the fitted dose curve; in most records, active means well fitted curve in the direction sought with a large enough effect; inconclusive means small, poorly fitted or top-dose-only effect, or another doubt; inactive means no such curve, though single readings can be large or run the other way. Only a sample is shown.

The target of this experiment is Transcriptional regulator ERG (Homo sapiens) (UniProt P11308). The experiment in a line: qHTS for Small Molecule Inhibitors of the ERG Ets/DNA interaction: TR assay against cherry picks. To be noted: ERG Ets domain-DNA fluorescence polarization, Texas red probe; series mostly up to 154 µM. From the text: The Ets family of proteins is a family of ~30 conserved transcription factors defined by the presence of an ~85 amino acid domain referred to as the Ets domain, which mediates sequence-specific DNA binding to a core DNA element GGAA/T.The Ets family member ERG has been linked to several neoplasms. […] More extensive studies of the effects of over-expression of ERG in prostate cells have recently been carried out and have shown that over-expression of ERG results in increased invasion. […] We will carry out a high throughout screen to identify inhibitors of the interaction between ERG and DNA using a fluorescence polarization (FP) assay with a His-tagged ERG Ets domain and fluorescently-labeled DNA probes to develop small molecule inhibitors of this interaction as probes to test this hypothesis and lay the groundwork for the development of targeted therapies against ERG. This is the confirmation against the cherry picks in theprimary screening assay. NIH Molecular Libraries Probe Production Network [MLPCN] NIH Chemical Genomics Center [NCGC] Grant: NS066464 PI Name: John Bushweller, University of Virgina
Transcriptional regulator ERG (Homo sapiens), sequence (P11308 whole entry, looked up, the tested form may be a part): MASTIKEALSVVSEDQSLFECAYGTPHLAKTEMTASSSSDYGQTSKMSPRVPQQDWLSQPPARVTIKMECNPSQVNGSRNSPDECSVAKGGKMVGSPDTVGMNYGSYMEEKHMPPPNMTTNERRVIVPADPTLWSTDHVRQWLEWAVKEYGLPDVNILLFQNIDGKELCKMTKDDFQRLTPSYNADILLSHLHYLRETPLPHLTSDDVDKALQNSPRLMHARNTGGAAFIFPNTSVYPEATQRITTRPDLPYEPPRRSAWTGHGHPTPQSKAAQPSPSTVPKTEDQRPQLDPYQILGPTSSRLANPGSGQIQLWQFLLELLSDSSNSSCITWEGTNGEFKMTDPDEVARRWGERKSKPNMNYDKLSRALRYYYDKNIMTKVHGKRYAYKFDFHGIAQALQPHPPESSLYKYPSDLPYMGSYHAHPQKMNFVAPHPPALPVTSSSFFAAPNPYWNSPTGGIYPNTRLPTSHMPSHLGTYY
1.5 ul of protein solution (1 uM ERG domain in 300mM KCl, 50mM Tris-HCl, 1mM EDTA, 1mM DTT, pH 7.5); 20 nl Control plate and compound library plate; 1.5 ul mixture of 5 nM Fluorescein-DNA and 100nM Texas-615-DNA solution in same buffer as above solution; measure fluorescence polarization sequentially for fluorescein (Excitation = 480 nm, Emission = 535s, 535p nm) and Texas red (Excitation = 555 nm, Emission = 632s, 632p nm).
As to `COc1ccc(CN2CCC(C(=O)N3CCCC(C)C3)CC2)cc1OC` (centres undefined), the compound was classed as inactive.

As for `Cc1ccc(NS(=O)(=O)c2cc(Br)cnc2N)c(Cl)c1`, the result was inactive.

As for `CCOc1cc(S(=O)(=O)n2ccc(C)n2)ccc1Br`, the outcome was inactive.

Take `COc1ccc(NC(=O)C2CC(=O)n3c(nc4ccccc43)N2)cc1` (centres undefined): the call was inactive.

Turning to `COc1ccc(OC)c(NC(=O)c2cccc(NC(=O)c3ccccc3)c2)c1`, the compound was called inactive.

On to `COc1ccc(CNCCC2(C(C)C)CCOC(C)(C)C2)cc1` (centres undefined), for which the call was inactive.

As for `O=C(NCCCN1CCOCC1)c1ccc(CSc2ccc(Cl)cc2)cc1`, the compound was classed as inactive.

For `O=C(CN1C(=O)CS/C1=C\c1nc(-c2ccc(Cl)cc2)cs1)Nc1cccnc1Cl`, the call was inactive.

With `NCCNc1ccc2nnnn2n1`, the call was inactive.

With `CCN(CC)S(=O)(=O)c1cccc(-c2nc3n(n2)Cc2ccccc2-3)c1`, the outcome was inactive.

With `O=C(COc1ccc(-c2ccccc2)cc1)N1CCN(C(=O)c2cccs2)CC1`, the result was inactive.

In the case of `Cc1cc(/C=C(\C#N)C(=O)Nc2ccccc2)c(C)n1-c1ccc(C(=O)O)cc1`, the result was inactive.

In the case of `Cc1ccc(C=Nc2cccnc2N)cc1`, the outcome was inactive.

In the case of `CC(C)C1NC(=S)N(Cc2ccccc2)C1=O` (centres undefined), the outcome was inactive.

Turning to `Cc1nc2ccccc2c(=O)n1NC(=O)c1cccnc1Cl`, the result was inactive.

Regarding `COc1ccc(CCn2c(C)cc(C(=O)COC(=O)c3cnc(C)cn3)c2C)cc1`, the call was inactive.

For `CCC(CC)COC(=O)C(C#N)c1nc2ccccc2nc1N1CCN(CC)CC1` (centres undefined), the result was inactive.

`CCc1ccccc1N(CC(=O)NCc1ccco1)C(=O)CCC(=O)Nc1ccccn1`: the call was inactive.

With `COc1ccc(NC(=O)CSCC(=O)N(C)Cc2cccc(OC)c2OC)cc1`, the result was inactive.

Turning to `CN(C)c1ccc2c3c(ccc(N(C)C)c13)C(=O)OC2`, the outcome was inactive.

In the case of `COc1ccc(NC(=S)NCc2ccc3c(c2)cc(C)n3C)cc1`, the compound was classed as inactive.

On to `Cc1cc2cc(CNC(=O)c3ccc(S(=O)(=O)N4CCCCC4)cc3)ccc2n1C`, for which the result was inactive.

In the case of `COc1cc(OC)c(N(C)S(=O)(=O)c2cccc(C(=O)NC(C)C3CC4CCC3C4)c2)cc1Cl` (centres undefined), the call was inactive.

On to `Nc1nc(Cl)c2ncn(C3OC(CO)C(O)C3O)c2n1` (centres undefined), for which the result was inactive.

`CC(C)(C)c1ccc(OCC(=O)Nc2cccc(S(=O)(=O)NC3=NCCCCC3)c2)cc1`: the compound was classed as inactive.

On to `CCc1nc2ccccc2c(C(=O)NCc2ccccc2)c1C`, for which the compound was called inactive.

Regarding `COC(=O)c1cc(NC(=O)c2c(Cl)cnn2C)cc(C(=O)OC)c1`, the call was inactive.

For the compound `O=C(CC(c1ccccc1)c1cc(Cl)ccc1O)NCCCN1CCOCC1` (centres undefined), the outcome was inactive.

On to `Cc1cccc(N2C(=O)CC(Cn3nc(C)cc3C)C2=O)c1` (centres undefined), for which the call was inactive.

Regarding `CC1=CC(=O)C(C(C)C)=C/C1=C(\c1cc(C(C)C)c(OP(=O)(O)O)cc1C)c1ccccc1C(=O)O`, the compound was called inactive.

For `Nc1c(C(=O)O)cnn1-c1ccccc1`, the result was inactive.

Consider `OC(Cn1cnnc1)c1ccccc1` (centres undefined), for which the outcome was inactive.

As for `COc1ccccc1NS(=O)(=O)c1cc(C(=O)N2CCCC2)ccc1C`, the result was inactive.

Consider `COc1ccc(-c2nc3n(n2)C(c2ccccc2OC)C(C(=O)Nc2cccnc2)=C(C)N3)cc1` (centres undefined), for which the outcome was inactive.

For the compound `COc1ccc2c(CCNC(=O)/C=C/c3ccc(OC)c(OC)c3)c[nH]c2c1`, the outcome was inactive.

Turning to `O=C(/C=C/c1ccc([N+](=O)[O-])cc1)NCc1ccco1`, the outcome was inactive.

On to `CC1(C)C2CCC1(CS(=O)(=O)N1CCC(C(N)=O)CC1)C(=O)C2` (centres undefined), for which the compound was classed as inactive.

Consider `CC(C)CNC(=O)CCc1nc(-c2ccccc2)no1`, for which the outcome was inactive.

With `COc1ccc(N/C=C(\C(C)=O)c2ccc(OC)c(OC)c2)cc1OC`, the compound was classed as inactive.

As for `O=C(CNC(=S)N(CCCN1CCOCC1)Cc1cccs1)NC1CCCCC1`, the call was inactive.

As for `O=C(COc1ccc(F)cc1)Nc1nnc(-c2ccncc2)s1`, the call was inactive.

On to `COc1ccc(CCCC(=O)Nc2cc(C)ccc2OC)cc1`, for which the outcome was inactive.

Turning to `CCOC(=O)C1CCCN(C(=O)c2nn(-c3ccc(C)cc3)c(=O)n(C)c2=O)C1` (centres undefined), the compound was called inactive.

For the compound `O=[N+]([O-])c1ccc(S(=O)(=O)N/N=C/c2ccsc2)cc1`, the call was inactive.

With `O=C(Nc1ccc(N2CCOCC2)cc1)c1ccc2nc(-c3ccco3)c(-c3ccco3)nc2c1`, the call was inactive.

For the compound `CCn1c(=O)cc(OCC(=O)Nc2ccccc2C#N)c2ccccc21`, the compound was classed as inactive.

On to `CCOC(=O)C(=O)c1c(-c2ccccc2)nc2ccccn12`, for which the outcome was inactive.

For `O=C(NCC(=O)N(c1ccccc1)C(C(=O)NC1CCCCC1)c1cccnc1)c1ccco1` (centres undefined), the outcome was inactive.

For `C[C@H](CO)N1C[C@H](C)[C@@H](CN(C)CC2CC2)Oc2c(NC(=O)C3CC3)cccc2C1=O`, the outcome was inactive.

Regarding `CCOc1ccccc1C1CC(c2ccc(Br)cc2)Nc2nc(N)nn21` (centres undefined), the result was inactive.

`COc1ccc(/C=C/C(=O)Nc2c(C(=O)O)[nH]c3ccccc23)cc1OC`: the compound was called inactive.

As for `COc1ccc(-c2noc(Cn3c(=O)c4ccccc4n(CC(=O)Nc4cccc(C(F)(F)F)c4)c3=O)n2)cc1`, the result was inactive.

In the case of `COCCNC(=O)CSc1nc2ccccc2c(=O)n1-c1cccc(OC)c1`, the compound was classed as inactive.

On to `CCCCSc1cc(=O)n(-c2ccccc2)nc1C(=O)OCC`, for which the outcome was inactive.

With `COc1c2c(c(CCC(=O)O)c3c1C=CC(C)(C)O3)OC(C)(C)C=C2`, the compound was classed as inactive.

For the compound `CC1Cc2ccccc2N1CC(=O)Nc1ccc2c(c1)OCO2` (centres undefined), the result was inactive.

For the compound `CCC(C)NCCCOc1ccc(C)cc1OC` (centres undefined), the result was inactive.

For the compound `CCc1ccc(S(=O)(=O)NC2CC(C)(C)NC(C)(C)C2)cc1`, the call was inactive.

Regarding `Cc1cc2nc(-c3ccc[nH]c3=O)n(Cc3ccccc3F)c2cc1C`, the outcome was inactive.

For `COc1ccc(OCCN2CCN(C(=O)c3ccc(OC(F)F)c(OC)c3)CC2)cc1`, the compound was classed as inactive.

Turning to `COc1ccc(C(=O)N(C)Cc2ccc(C)o2)cc1OC1CCN(C(C)C)CC1`, the call was inactive.

Take `COC(=O)C(CSCc1ccccc1)NC(=O)CSc1nc(N)cc(=O)[nH]1` (centres undefined): the call was inactive.

Consider `COc1ccc2cc(CO)c(Cl)nc2c1`, for which the compound was called inactive.

In the case of `Cc1cccc(-c2cnn(-c3cccc([N+](=O)[O-])c3)c2N)c1`, the compound was called inactive.

Regarding `CC(=O)Nc1ccc(SCC(=O)N(C)C2CCS(=O)(=O)C2)cc1` (centres undefined), the compound was classed as inactive.

`CC(C)=CCOc1ccc2ccc(=O)oc2c1`: the outcome was inactive.

Consider `CCOC(=O)COc1ccc(/C=C2/C(=O)NN(c3ccc(F)cc3)C2=O)cc1OC`, for which the call was inactive.

Take `Cc1ccc(-c2nnn(CC(=O)N(c3ccccc3)C(C(=O)NCC3CCCO3)c3ccc(F)cc3)n2)o1` (centres undefined): the outcome was inactive.

`Cc1ccc(CNC(=O)COc2ccc(S(=O)(=O)N3CCCC3)cc2)cc1`: the outcome was inactive.
